Laboratory results: PubChem BioAssay AID1159580 (chemical genetic matrix, 2015)
In all, about 5,500 compounds went through this assay and about 2,000 (36%) were called active. Not shown: some 18% with an inconclusive outcome. Cut-off read from the data, not from the text of the source: active = normalized growth mostly below about 0.91 (no sharp cut-off); inconclusive = no clear call, values can overlap the other calls; inactive = mostly above about 0.92. The list shows a part of the results.

Assay: chemical genetic growth profiling, strain panel (AID 1159580);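 note: tested at 20 µM; growth read once vehicle control cultures reached saturation at 30 °C; 1 = growth at the plate median or of vehicle wells; lower values mean less growth of the strain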
Details: growth OD

Measured: normalized growth

CCCC1O[C@@H]2CC3C4CCC5=CC(=O)C=CC5(C)C4[C@@H](O)CC3(C)[C@]2(C(=O)CO)O1 (some centres not stated)
inactive: S. cerevisiae deletion strains, locus YJR075W, strain HOC1, stronger effect = lower value 1 | S. cerevisiae deletion strains, locus YKL009W, strain mrt4, stronger effect = lower value 1.03 | S. cerevisiae deletion strains, locus YKL068W, stronger effect = lower value 1 | S. cerevisiae deletion strains, locus YKL085W, strain MDH1 (second series), stronger effect = lower value 0.994 | S. cerevisiae deletion strains, locus YKL085W, strain MDH1, stronger effect = lower value 0.994 | S. cerevisiae deletion strains, locus YKL160W, strain elf1, stronger effect = lower value 1.01 | S. cerevisiae deletion strains, locus YKL190W, strain CNB1, stronger effect = lower value 0.995 | S. cerevisiae deletion strains, locus YKR001C, strain vps1, stronger effect = lower value 0.997 | S. cerevisiae deletion strains, locus YKR026C, strain gcn3, stronger effect = lower value 1.01 | S. cerevisiae deletion strains, locus YKR091W, strain srl3, stronger effect = lower value 1 | S. cerevisiae deletion strains, locus YLL001W, strain dnm1, stronger effect = lower value 1.02 | S. cerevisiae deletion strains, locus YLL026W, stronger effect = lower value 1.01 | S. cerevisiae deletion strains, locus YLL041C, strain sdh2, stronger effect = lower value 1.01 | S. cerevisiae deletion strains, locus YLR027C, strain aat2, stronger effect = lower value 1 | S. cerevisiae deletion strains, locus YLR039C, strain RIC1, stronger effect = lower value 1.02 | S. cerevisiae deletion strains, locus YLR058C, strain SHM2, stronger effect = lower value 1 | S. cerevisiae deletion strains, locus YLR102C, strain apc9, stronger effect = lower value 1.02 | S. cerevisiae deletion strains, locus YLR113W, strain HOG1, stronger effect = lower value 0.931 | S. cerevisiae deletion strains, locus YLR221C, strain rsa3, stronger effect = lower value 0.986 | S. cerevisiae deletion strains, locus YLR258W, strain gsy2, stronger effect = lower value 1.02 | S. cerevisiae deletion strains, locus YLR262C, strain YPT6 (second series), stronger effect = lower value 1 | S. cerevisiae deletion strains, locus YLR262C, strain YPT6, stronger effect = lower value 1 | S. cerevisiae deletion strains, locus YLR268W, strain sec22, stronger effect = lower value 1 | S. cerevisiae deletion strains, locus YLR320W, strain mms22, stronger effect = lower value 1.01 | S. cerevisiae deletion strains, locus YLR330W, strain CHS5, stronger effect = lower value 1 | S. cerevisiae deletion strains, locus YLR342W, strain FKS1 (second series), stronger effect = lower value 1.02 | S. cerevisiae deletion strains, locus YLR342W, strain FKS1, stronger effect = lower value 1.01 | S. cerevisiae deletion strains, locus YLR357W, strain rsc2, stronger effect = lower value 1.03 | S. cerevisiae deletion strains, locus YLR370C, strain arc18, stronger effect = lower value 1.01 | S. cerevisiae deletion strains, locus YLR371W, strain rom2, stronger effect = lower value 1.02 | S. cerevisiae deletion strains, locus YLR384C, strain iki3, stronger effect = lower value 1.01 | S. cerevisiae deletion strains, locus YLR418C, strain cdc73, stronger effect = lower value 0.978 | S. cerevisiae deletion strains, locus YML016C, strain PPZ1, stronger effect = lower value 1.01 | S. cerevisiae deletion strains, locus YML032C, strain rad52, stronger effect = lower value 1.04 | S. cerevisiae deletion strains, locus YML120C, strain ndi1, stronger effect = lower value 1 | S. cerevisiae deletion strains, locus YML124C, strain tub3, stronger effect = lower value 1.01 | S. cerevisiae deletion strains, locus YMR058W, strain fet3, stronger effect = lower value 1 | S. cerevisiae deletion strains, locus YMR078C, strain ctf18, stronger effect = lower value 1.02 | S. cerevisiae deletion strains, locus YMR125W, strain sto1, stronger effect = lower value 1 | S. cerevisiae deletion strains, locus YMR129W, stronger effect = lower value 1.01 | S. cerevisiae deletion strains, locus YMR205C, strain PFK2, stronger effect = lower value 1 | S. cerevisiae deletion strains, locus YMR223W, strain ubp8, stronger effect = lower value 1.03 | S. cerevisiae deletion strains, locus YMR231W, strain pep5, stronger effect = lower value 1.01 | S. cerevisiae deletion strains, locus YMR263W, strain SAP30, stronger effect = lower value 0.999 | S. cerevisiae deletion strains, locus YMR307W, strain GAS1, stronger effect = lower value 1.06 | S. cerevisiae deletion strains, locus YNL067W, strain RPL9B, stronger effect = lower value 0.99 | S. cerevisiae deletion strains, locus YNL071W, strain lat1, stronger effect = lower value 1 | S. cerevisiae deletion strains, locus YNL128W, strain TEP1, stronger effect = lower value 1 | S. cerevisiae deletion strains, locus YNL153C, strain GIM3, stronger effect = lower value 0.992 | S. cerevisiae deletion strains, locus YNL183C, strain NPR1, stronger effect = lower value 0.962 | S. cerevisiae deletion strains, locus YNL209W, strain ssb2, stronger effect = lower value 1.02 | S. cerevisiae deletion strains, locus YNL233W, strain BNI4, stronger effect = lower value 1.01 | S. cerevisiae deletion strains, locus YNL248C, strain rpa49, stronger effect = lower value 1.04 | S. cerevisiae deletion strains, locus YNL250W, strain rad50, stronger effect = lower value 1.02 | S. cerevisiae deletion strains, locus YNL271C, strain bni1, stronger effect = lower value 1.02 | S. cerevisiae deletion strains, locus YNL298W, strain CLA4, stronger effect = lower value 1.02 | S. cerevisiae deletion strains, locus YNL307C, strain MCK1, stronger effect = lower value 1.03 | S. cerevisiae deletion strains, locus YNL322C, strain KRE1 (second series), stronger effect = lower value 1.01 | S. cerevisiae deletion strains, locus YNL322C, strain KRE1, stronger effect = lower value 1 | S. cerevisiae deletion strains, locus YNR049C, strain mso1, stronger effect = lower value 0.997 | S. cerevisiae deletion strains, locus YNR052C, strain pop2, stronger effect = lower value 1.02 | S. cerevisiae deletion strains, locus YOL006C, strain TOP1, stronger effect = lower value 1 | S. cerevisiae deletion strains, locus YOL012C, strain htz1 1.19 | S. cerevisiae deletion strains, locus YOL147C, strain pex11, stronger effect = lower value 1.02 | S. cerevisiae deletion strains, locus YOR001W, strain rrp6, stronger effect = lower value 0.975 | S. cerevisiae deletion strains, locus YOR061W, strain CKA2, stronger effect = lower value 1 | S. cerevisiae deletion strains, locus YOR069W, strain VPS5, stronger effect = lower value 1 | S. cerevisiae deletion strains, locus YOR070C, strain gyp1, stronger effect = lower value 1.01 | S. cerevisiae deletion strains, locus YOR080W, strain dia2, stronger effect = lower value 0.999 | S. cerevisiae deletion strains, locus YOR083W, strain WHI5, stronger effect = lower value 0.991 | S. cerevisiae deletion strains, locus YOR106W, strain vam3, stronger effect = lower value 1.03 | S. cerevisiae deletion strains, locus YOR136W, strain idh2, stronger effect = lower value 1.03 | S. cerevisiae deletion strains, locus YOR144C, strain elg1, stronger effect = lower value 1.01 | S. cerevisiae deletion strains, locus YOR184W, strain ser1, stronger effect = lower value 1.05 | S. cerevisiae deletion strains, locus YOR231W, strain MKK1, stronger effect = lower value 0.961 | S. cerevisiae deletion strains, locus YOR265W, strain rbl2, stronger effect = lower value 1 | S. cerevisiae deletion strains, locus YOR270C, strain vph1, stronger effect = lower value 1.06 | S. cerevisiae deletion strains, locus YOR290C, strain snf2, stronger effect = lower value 1.03 | S. cerevisiae deletion strains, locus YOR316C, strain cot1, stronger effect = lower value 1.02 | S. cerevisiae deletion strains, locus YPL051W, strain arl3, stronger effect = lower value 0.998 | S. cerevisiae deletion strains, locus YPL055C, strain LGE1, stronger effect = lower value 0.999 | S. cerevisiae deletion strains, locus YPL078C, strain atp4, stronger effect = lower value 1.02 | S. cerevisiae deletion strains, locus YPL106C, strain sse1, stronger effect = lower value 1.08 | S. cerevisiae deletion strains, locus YPL240C, strain hsp82, stronger effect = lower value 0.995 | S. cerevisiae deletion strains, locus YPL241C, strain CIN2, stronger effect = lower value 0.998 | S. cerevisiae deletion strains, locus YPL256C, strain CLN2, stronger effect = lower value 1.03 | S. cerevisiae deletion strains, locus YPR119W, strain clb2, stronger effect = lower value 1.01 | S. cerevisiae deletion strains, locus YPR141C, strain kar3, stronger effect = lower value 1.02 | S. cerevisiae deletion strains, locus YPR163C, strain tif3, stronger effect = lower value 1.03 | S. cerevisiae deletion strains, locus YPR167C, strain met16, stronger effect = lower value 1.02 | S. cerevisiae deletion strains, strain wtn01, stronger effect = lower value 0.984 | S. cerevisiae strains, strain wild type, stronger effect = lower value 0.999
